Bioassay records (PubChem)
The list is not random: actives were taken first. Their share in the collection is about 2.4%.
A3A deaminase – human APOBEC3A DNA deaminase inhibition. P31941. recombinant A3A, FAM/TAMRA ssDNA deamination fluorescence. 330,000 tested, 0.41% active. inhibition, % at 20 µM;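 active = at least 40% inhibition at 20 µM here, with at most 30% in a related deaminase screen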;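 note: plate controls were A3A with DMSO for no effect and wells lacking A3A enzyme for full effect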
Target sequence (P31941 whole entry, looked up): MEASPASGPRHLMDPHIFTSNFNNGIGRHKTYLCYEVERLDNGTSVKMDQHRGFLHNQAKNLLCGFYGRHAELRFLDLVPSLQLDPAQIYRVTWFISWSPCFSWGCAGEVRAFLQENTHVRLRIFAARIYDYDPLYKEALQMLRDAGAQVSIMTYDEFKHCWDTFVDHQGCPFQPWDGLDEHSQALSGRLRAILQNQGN
CendR NRP1 mod – modulators of CendR peptide binding to human neuropilin-1. FAM-RPARPAR peptide binding to NRP-1, fluorescence polarization. inhibition, % at 25 µM. 360,000 tested, 0.85% active. AID 602438;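 active = inhibition or corrected inhibition above about 18%, plus a signal ratio from 0.5 to 1.5, limit read from the data, passing the limit was not always enough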
ADAM17 inh – inhibitors of human ADAM17; P78536; inhibition, % at 6.95 µM; recombinant ADAM17, EDANS/DABCYL FRET peptide cleavage; AID 720648; 370,000 tested, 0.83% active;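 active = inhibition above the mean of compounds lying between control limits plus 3 SD, set per campaign, cut at about 8.5% in these data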;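 note: 0% = DMSO-only wells as the low control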
Target sequence (P78536 215-824 limits assumed): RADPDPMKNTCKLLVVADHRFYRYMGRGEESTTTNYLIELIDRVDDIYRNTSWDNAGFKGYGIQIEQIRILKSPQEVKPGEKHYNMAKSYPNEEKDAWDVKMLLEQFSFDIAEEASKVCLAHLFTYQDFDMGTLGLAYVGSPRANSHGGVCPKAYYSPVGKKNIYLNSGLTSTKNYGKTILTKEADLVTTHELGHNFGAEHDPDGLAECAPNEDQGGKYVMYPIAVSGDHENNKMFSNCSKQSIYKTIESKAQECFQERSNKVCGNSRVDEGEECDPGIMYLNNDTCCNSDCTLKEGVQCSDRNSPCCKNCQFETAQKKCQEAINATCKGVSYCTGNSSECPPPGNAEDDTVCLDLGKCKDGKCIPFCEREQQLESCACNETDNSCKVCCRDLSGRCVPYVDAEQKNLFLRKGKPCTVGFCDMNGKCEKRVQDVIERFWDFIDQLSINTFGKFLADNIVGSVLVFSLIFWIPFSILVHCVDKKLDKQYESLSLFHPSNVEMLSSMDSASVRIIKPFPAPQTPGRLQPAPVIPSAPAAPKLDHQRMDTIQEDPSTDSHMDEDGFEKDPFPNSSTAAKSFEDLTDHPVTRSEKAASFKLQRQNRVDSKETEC
APOBEC3G inh – APOBEC3G (human) deaminase inhibition; Q9HC16; recombinant A3G, ssDNA deamination FAM/TAMRA fluorescence; inhibition, % at 20 µM; 330,000 tested, 0.28% active; AID 493012;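 active = inhibition of at least 40% at 20 µM, with no more than 30% in the related APOBEC3A deaminase screen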;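 note: plate controls were DMSO wells with A3G for no effect and wells lacking A3G enzyme for full effect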
ADAM10 inh – inhibitors of human ADAM10; O14672; recombinant ADAM10, EDANS/DABCYL FRET peptide cleavage, 3 h; inhibition, % at 7 µM; 370,000 tested, 0.62% active;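 active = inhibition above a per-campaign cutoff equal to the mean of compounds falling between control-based bounds plus 3 SD, cut at about 20% in these data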;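 note: 0% = DMSO wells while the 100% control is not disclosed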
A3A conf – APOBEC3A (human) deaminase inhibition, confirmed; recombinant A3A, ssDNA deaminase UDG fluorescence assay; shares compounds with A3A deaminase; 1,400 tested, 63% active; inhibition, % at 20 µM;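 active = inhibition reaching a set limit, 80% of the first screen's cutoff, at 20 µM in any replicate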;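 note: plate controls were DMSO wells with A3A for no effect and wells lacking A3A enzyme for full effect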
UDG A3A counter – inhibits UDG, flagging false APOBEC3A inhibitors; shares compounds with A3A deaminase; UDG counterscreen, FAM/TAMRA uracil oligo fluorescence; inhibition, % at 20 µM; 1,000 tested, under 10 active; call rule not given here
A3G conf – APOBEC3G (human) deaminase inhibition, confirmed | shares compounds with APOBEC3G inh | recombinant A3G ssDNA deaminase, UDG/FAM-TAMRA fluorescence | inhibition, % at 20 µM | 890 tested, 72% active | AID 493152;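 active = inhibition reaching a set limit in any replicate at 20 µM, the limit being 80% of the first screen's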
UDG ctr A3G – counter-screen for APOBEC3G inhibitors: E. coli UDG; shares compounds with APOBEC3G inh; AID 504715; UDG counterscreen, FAM/TAMRA oligo fluorescence; 710 tested, under 10 active; inhibition, % at 20 µM;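 active = compounds giving 40% or more inhibition at 20 µM in any one of the three replicates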;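 note: plate controls were DMSO wells with UDG and oligo for no effect and DMSO wells lacking both for full effect; inhibitors lower the FAM signal released by uracil excision and alkaline cleavage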
ADAM10 confirm – confirmation of inhibitors of human ADAM10; shares compounds with ADAM10 inh; ADAM10 QFRET peptide cleavage, EDANS fluorescence; inhibition, % at 6.95 µM; 2,100 tested, 1% active;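 active = inhibition above about 20% chosen separately for each screening run, limit read from the data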;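 note: 0% = DMSO wells and 100% = marimastat wells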
ADAM17 ctr – inhibits human ADAM17 in ADAM10 exosite counter-screen; ADAM17 QFRET peptide cleavage, EDANS fluorescence; shares compounds with ADAM10 inh; inhibition, % at 6.95 µM; 2,100 tested, 0.5% active;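 active = mean triplicate inhibition above the solvent-only control wells' mean plus 3 SD, cut at about 12% in these data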;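 note: 0% = DMSO wells and 100% = marimastat wells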
ADAM10 ctr – inhibits human ADAM10 in ADAM17 exosite counter-screen. recombinant ADAM10, EDANS/DABCYL FRET peptide cleavage, 3 h. shares compounds with ADAM17 inh. 2,900 tested, 47% active. inhibition, % at 6.95 µM;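 active = mean inhibition over the triplicate runs exceeds the activity threshold set in the earlier primary screen, cut at about 20% in these data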;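 note: 0% = DMSO wells and 100% = marimastat wells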
ADAM17 confirm – confirmation of inhibitors of human ADAM17 | shares compounds with ADAM17 inh | recombinant ADAM17, EDANS/DABCYL QFRET peptide cleavage | inhibition, % at 6.95 µM | 2,900 tested, 65% active | AID 743257;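 active = mean inhibition across replicates above the hit cutoff set in the primary screen, cut at about 8.5% in these data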;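 note: 0% = DMSO wells and 100% = marimastat wells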
The depositor's hits bear a star; nt = no result shown.

SMILES	A3A deaminase	CendR NRP1 mod	ADAM17 inh	APOBEC3G inh	ADAM10 inh	A3G conf	UDG ctr A3G	others
Cc1ccc(C(c2nnnn2CCc2ccccc2)N2CCSCC2)cc1 (stereo not given)	-2.3	1.6	-1.7	-5.6	-0.8	nt	nt
O=C(Cn1cnc2c(OCc3ccccc3)ncnc21)NCCN1CCOCC1	-5.0	-10.6	-0.8	-7.0	-5.4	nt	nt
COC(=O)c1cc2c(c3c4cc(F)ccc4n(S(=O)(=O)c4ccc(OC)cc4)c13)C(=O)N(Cc1ccccc1OC)C2	nt	nt	-1.7	nt	-7.6	nt	nt
O=C(CS(=O)(=O)c1ccccc1)N1CCc2ccccc21	-4.2	-2.5	-8.8	-8.1	1.5	nt	nt
CCn1c(CCc2nc3ccccc3[nH]2)n[nH]c1=S	-2.2	4.1	-1.1	18.5	-6.8	nt	nt
CCOC(=O)c1c(NC(=O)C2CCCO2)sc(C(=O)OC(C)(C)C)c1C (stereo not given)	4.1	0.1	3.6	47.0*	1.1	33.1*	2.8
COc1ccccc1CN(C)CC(=O)Nc1cccc(S(=O)(=O)N2CCCCC2)c1	-1.3	9.8	1.0	-11.1	4.2	nt	nt
Cc1ccc(-c2cn3c(=S)[nH]nc3s2)cc1	3.2	-16.1	1.0	79.7*	7.0	66.1*	-3.6
Nn1c(COc2ccc(Cl)cc2)n[nH]c1=S	0.5	12.3	2.5	53.4*	5.4	57.7*	2.7
CCn1c(-c2ccc([N+](=O)[O-])cc2)n[nH]c1=S	-1.6	1.7	-2.8	45.8*	17.8	72.9*	4.4
Oc1ccc(-c2nc(=S)[nH][nH]2)cc1	-3.0	17.1	-7.7	64.2*	-23.4	89.6*	-0.6
Cc1ccc(NC(=O)CSc2nc3[nH]ncc3c(=O)[nH]2)cc1	2.2	1.4	-1.8	51.9*	-6.3	2.4	nt
COc1cc(S(=O)(=O)Nc2cccc(C)c2)ccc1N=Cc1c(C)[nH]n(-c2ccccc2)c1=O	0.8	nt	nt	54.6*	nt	-1.9	nt
CCC1=[N+](CC(=O)c2ccc(C)cc2)CCn2c(C)ccc21	-3.2	1.1	-22.9	-1.5	-106.4	nt	nt
CC(=O)N1CCc2cc(S(=O)(=O)NCCC(=O)NCc3ccccc3)ccc21	nt	nt	1.1	nt	8.3	nt	nt
CC(COc1ccc(Cl)cc1)CN1CCC(C(O)(c2ccccc2)c2ccccc2)CC1 (stereo not given)	nt	nt	-1.1	nt	4.4	nt	nt
COC(=O)[C@]12CCCCC=C1N(Cc1ccccc1)C(=O)[C@H](CC(=O)NCc1cccc3ccccc13)C2	nt	-3.7	5.2	nt	4.2	nt	nt
COc1ccc(OCc2n[nH]c(=S)n2Cc2ccco2)cc1	-3.1	-10.4	-1.8	43.0*	-4.0	71.7*	9.6
CCCN(CC1CC1)C(=O)CN1C(=O)C2CCCCN2C(=O)c2ccccc21 (stereo not given)	nt	nt	-2.4	nt	-10.8	nt	nt
CCOC(=O)c1ccc(-n2c(=S)sc3c(=O)[nH]c(C)nc32)cc1	5.5	-16.9	nt	55.7*	nt	40.1*	1.6
CC(C)Cn1c(-c2cccc(S(=O)(=O)N3CCOCC3)c2)n[nH]c1=S	-1.1	9.6	-0.6	44.0*	2.1	69.2*	0.8
CC(C)CC(=O)N[C@H](C(=O)N[C@H](C(=O)N[C@@H](CC(C)C)[C@@H](O)CC(=O)N[C@@H](C)C(=O)N[C@@H](CC(C)C)[C@@H](O)CC(=O)O)C(C)C)C(C)C	5.6	-14.7	-3.4	74.5*	-8.2	15.8	nt
O=S1(=O)c2ccc(N3CCSCC3)cc2Oc2ccccc2CN1Cc1cn(Cc2cccc(C(F)(F)F)c2)nn1	nt	nt	3.4	nt	14.8	nt	nt
CCn1c(=O)cc(N2CCN(c3cccc(C(F)(F)F)c3)CC2)[nH]c1=O	nt	nt	-1.7	nt	0.2	nt	nt
CCSc1n[nH]c(=S)s1	-6.0	-1.1	-2.0	52.2*	-4.0	59.2*	0.4
SMILES	A3A deaminase	CendR NRP1 mod	ADAM17 inh	APOBEC3G inh	ADAM10 inh	A3G conf	UDG ctr A3G	others
COC(=O)C1=C(C)N(Cc2ccccc2C(F)(F)F)C(=NCc2ccccc2C(F)(F)F)NC1c1ccc(Cl)cc1 (stereo not given)	nt	nt	-0.2	nt	-3.8	nt	nt
COc1ccc(NC(=O)Cc2coc3cc(C)c(C(C)C)cc23)cc1S(=O)(=O)N1CCOCC1	48.5*	-5.0	6.5	11.0	21.5*	nt	nt	A3A conf=9.8;ADAM10 confirm=3.7;ADAM17 ctr=1.3
COCCCN(CCCN)Cc1ccco1	-1.5	5.9	-5.0	71.1*	-4.2	19.9	4.2
Cc1ccccc1NC(=O)CN1C(=O)CCSc2ccccc21	nt	nt	1.3	nt	2.3	nt	nt
CCOC(=O)[C@]12CCCCC/C=C\1N(CCc1ccc(Cl)cc1)C(=O)[C@H]2CC(=O)NCc1cccc2ccccc12	nt	nt	4.7	nt	6.5	nt	nt
O=c1c2ccccc2sn1-c1cc(S(=O)(=O)N2CCOCC2)ccc1N1CCOCC1	0.3	-3.8	-2.0	77.2*	-2.5	76.8*	1.9
COc1ccc(-c2noc(CCC(=O)N3CCN(c4ccccc4Cl)CC3)n2)cc1	1.7	7.5	7.4	3.2	13.1	nt	nt
COC(=O)c1ccc2c(c1)nc(C)n2CCO	-4.1	-6.7	-2.5	-3.9	-3.4	nt	nt
N#CCS(=O)(=O)c1cccc[n+]1[O-]	nt	nt	-0.4	nt	5.1	nt	nt
COc1cc(/C=N\NC(=O)c2ccc(Cl)cc2)ccc1Oc1ccc([N+](=O)[O-])cn1	48.0*	9.2	10.9*	14.9	23.7*	nt	nt	A3A conf=62.8*;UDG A3A counter=-1.4;ADAM10 confirm=3.8;ADAM17 ctr=0.6;ADAM10 ctr=14.6;ADAM17 confirm=7.8
COc1cc(-c2nc(=S)[nH][nH]2)cc(OC)c1OC	-5.4	6.6	-0.6	61.8*	-0.4	94.5*	-1.1
CC(C)OC(=O)c1ccc2nc3ccccc3nc2c1	-0.8	11.0	-0.6	63.8*	2.1	-2.0	1.5
CCN(CC)C(=O)CC[C@H]1CC[C@]2(CCCN(C(=O)c3cccnc3)C2)O1	nt	nt	-0.4	nt	4.1	nt	nt
Cc1nc2ccc(NC(=O)c3ccc(Cl)nc3)cc2s1	2.6	6.9	-2.1	0.4	-1.9	nt	nt
CCCCn1c(N)c(N(CCC(C)C)C(=O)c2ccc(N3CCCC3=O)cc2)c(=O)[nH]c1=O	42.7*	-7.2	-2.6	-0.8	63.3*	nt	nt	A3A conf=18.2;UDG A3A counter=3.2;ADAM10 confirm=4.3;ADAM17 ctr=2.6
Cc1ccc(-n2sc3ccccc3c2=O)cc1	1.7	-10.7	0.6	76.9*	1.4	70.6*	-3.9
COc1cc(OC)c2ccc(=O)oc2c1C(CC(=O)N1CCCC(C)C1)c1ccc2c(c1)OCO2 (stereo not given)	27.6	-6.6	-1.6	0.6	-10.6	nt	nt
